Compound activity from PubChem BioAssay.
Hits are enriched below; roughly 10% of the tested compounds scored in any of these assays.
PNC assembly inh – inhibitors of perinucleolar compartment assembly; PC3M PTB-GFP, PNC prevalence imaging, 16 h; stronger effect = lower value; activity change (PNC), negative = inhibition, % at 10 µM; actives 3.1% (n = 140,000); AID 2417;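 active means readout at or below -70, meaning at least 70% loss of cells showing the perinucleolar compartment, a nuclear body marking cancer cells; inconclusive means readout between -30 and a set limit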;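 further: plate controls were DMSO wells for no effect and camptothecin positive control wells for full effect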
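Compounds are pinned in duplicate onto adhered PC3M cells stably expressing GFP-tagged PTB and incubated 16 h at 37 C. Cells are then fixed, nuclei stained with Hoechst, and PNC-positive cells counted.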
HPGD inh – inhibitors of human 15-hydroxyprostaglandin dehydrogenase (HPGD); P15428; actives 4.3% (n = 150,000); Potency, µM, for the others: at the highest dose activity change, negative = inhibition, actives largely listed as inhibitors; purified HPGD, NADH fluorescence kinetic, PGE2 substrate; further: potency means the concentration at half of the fitted maximal effect
Target sequence (P15428 whole entry, looked up): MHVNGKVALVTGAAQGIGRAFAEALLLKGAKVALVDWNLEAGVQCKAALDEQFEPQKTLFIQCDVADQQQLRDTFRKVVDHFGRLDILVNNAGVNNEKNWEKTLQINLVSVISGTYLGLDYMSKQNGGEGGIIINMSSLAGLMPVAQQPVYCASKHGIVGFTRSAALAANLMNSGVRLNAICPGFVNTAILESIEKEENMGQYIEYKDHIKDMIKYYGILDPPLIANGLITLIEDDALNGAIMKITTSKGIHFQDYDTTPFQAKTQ
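NADH formation kinetics: reaction with 30 uM PGE2 and 1 mM NAD+ (final), 20 nM enzyme, Tris-HCl pH 8 with Tween 20, after 15 min compound preincubation at room temperature. Fluorescence change, last versus first of five reads.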
LMNA splice mod – modulators of lamin A splicing; actives 0.01% (n = 200,000); Potency, µM (highest dose often 46.1 µM), for inactives: at the highest dose ratio change, negative = inhibition, hits mostly inhibitors; HeLa LMNA splicing GFP/RFP minigene ratio, 48 h; active means well fitted inhibition curve with a large enough effect in the signal ratio, with a control signal flat, not every such curve was filed as active; inconclusive means small, poorly fitted or top-dose-only effect, or effect the other way, or a change in a side signal; the % refers to the signal ratio; further: potency means the concentration at half of the fitted maximal effect
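S3 HeLa stable clones carrying a lamin A-EGFP splicing minigene plus DsRed2 were seeded at 600 cells/well in Opti-MEM with 2% FBS, pin-dosed and incubated 48 h at 37°C. Acumen cytometry (488 nm) gave the GFP/RFP total-intensity ratio.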
ALDH1A1 block – blocks purified human ALDH1A1 activity; P00352; Purified ALDH1A1, NADH fluorescence, propionaldehyde substrate; Potency, µM (titrated, usually from 75.3 µM), for the others: at the highest dose activity, negative = inhibition, hits mostly inhibitors; actives 7.3% (n = 220,000);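 further: potency means the concentration at half of the fitted maximal effect; plate controls were no enzyme wells and a reference inhibitor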
Target sequence (P00352 whole entry, looked up): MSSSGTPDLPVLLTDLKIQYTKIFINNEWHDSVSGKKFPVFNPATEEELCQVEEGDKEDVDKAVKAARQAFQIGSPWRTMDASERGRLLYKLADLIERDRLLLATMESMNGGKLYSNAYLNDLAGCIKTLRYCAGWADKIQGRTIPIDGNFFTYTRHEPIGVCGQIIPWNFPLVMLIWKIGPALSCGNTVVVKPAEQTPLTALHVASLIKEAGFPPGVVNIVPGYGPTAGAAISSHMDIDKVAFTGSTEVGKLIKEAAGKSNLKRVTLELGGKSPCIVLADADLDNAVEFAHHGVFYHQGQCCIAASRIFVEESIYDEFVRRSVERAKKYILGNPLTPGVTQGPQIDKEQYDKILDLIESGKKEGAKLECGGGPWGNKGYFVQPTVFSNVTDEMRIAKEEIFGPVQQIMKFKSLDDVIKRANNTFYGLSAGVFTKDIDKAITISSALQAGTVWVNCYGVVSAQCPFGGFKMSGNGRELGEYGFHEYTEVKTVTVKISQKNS
ALOX12 inhib – blocks human 12-lipoxygenase activity | P18054 | purified 12-hLO, xylenol orange hydroperoxide absorbance | Potency, µM (top dose mostly 57.1 µM), without a hit: top-dose activity change, negative = inhibition, hits mostly inhibitors | actives 0.12% (n = 150,000) | AID 1452; active means well fitted inhibition curve with a large enough effect; inconclusive means small, poorly fitted or top-dose-only effect; further: potency means the concentration at half of the fitted maximal effect; nearly all actives have a fitted effect of over 55% in size
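Purified human 12hLO (150 nM), preincubated 15 min with compound, then 40 uM arachidonic acid for 30 min, room temperature, Hepes pH 7.0 with 0.01% Triton X-100. Hydroperoxide detected by ferrous iron/xylenol orange; 573/405 nm absorbance ratio gives reaction progress.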
Starred values were filed as active, the others as inactive; ? = inconclusive; / = no result shown; [ ] = dose if it differs, or a comment. Unless noted, the call rests on the fitted dose curve; in most records, active means well fitted inhibition curve with a large enough effect (not every such curve was filed as active); inconclusive means small, poorly fitted or top-dose-only effect, or another doubt; inactive means no such curve, though single readings can be large or run the other way. Unless noted, on the % scale 0 is the no-effect control and ±100 the full control effect.

SMILES | PNC assembly inh | HPGD inh | LMNA splice mod | ALDH1A1 block | ALOX12 inhib
C=CCOC(=O)C(C(C)=O)C(NC(=O)OC)c1ccc(F)cc1 (stereo unspecified) | / | / | / | 20.6%[13.5 µM] | /
CC1CCc2nc(NC(=O)c3ccco3)sc2C1 (stereo unspecified) | -21.5 | -14.3% | -11.3% | ? | -1.1%
O=C(CCC(=O)OCC(=O)c1ccc(Cl)cc1)NC1CCCCC1 | ? | -19.6% | 7.6% | -4.5% | 1.3%
N#Cc1ccccc1Sc1ccccc1C(=O)OCc1nnc(-c2ccccc2)o1 | -5.4 | 8.91µM* | 2.0% | -4.3% | -0.4%
CCOC(=O)c1[nH]c(C)c(CCC(=O)N2CCN(c3ccc(Cl)cc3)CC2)c1C | / | / | -3.2%[46 µM] | / | /
CCCOc1ccc(NCC(=O)Nc2ccc(C)cc2C)cc1 | -29.3 | -1.6% | -10.5% | 2.24µM* | -2.4%
O=C(NC(=S)Nc1cc([N+](=O)[O-])ccc1O)c1cccnc1 | / | / | / | 10µM* | /
COC(=O)c1ccc(Sc2ccccc2NS(=O)(=O)c2ccc(NC(C)=O)cc2)nc1 | ? | -15.4% | -9.8% | 11.2µM* | -1.4%
CCCCCn1c(CN2CCN(CCO)CC2)nc2c1c(=O)n(C)c(=O)n2C | 6.4 | -0.2% | -6.7% | ? | 1.5%
CN1CCN(C(=O)c2ccc3ccccc3c2)CC1 | 2.0 | 15.8µM* | 4.9% | -3.4% | -2.0%
CCNC(=O)CCCOc1ccc(Cl)cc1Cl | -1.4 | 14.1µM* | 8.4% | 1.1% | 0.2%
CC/C=C\C[C@H](O)/C=C/C=C\C/C=C\C/C=C\CCCC(=O)O | / | -5.1% | / | 3.8% | 5.3%
CN(C)c1ccc(S(=O)(=O)NCC(=O)OCC(=O)Nc2cc(Cl)cc(Cl)c2)cc1[N+](=O)[O-] | 9.5 | -3.1% | -8.4% | 14.1µM* | -4.5%
COc1ccc(N=NC2=C(O)CC(C)(C)CC2=O)cc1 | 8.8 | 31.6µM* | ? | 0.891µM* | -19.8%
CCOc1cccc2oc(-c3ccccc3Cl)cc(=O)c12 | / | 44.7µM* | / | -10.0% | -12.9%[0.00818 µM]
CCCCNC(=O)Cn1cnc2sc(C)c(S(=O)(=O)N3CCN(c4ncccn4)CC3)c2c1=O | / | / | 1.7%[46 µM] | 6.1% | /
CC1=C([N+](=O)[O-])C(c2cccc(Br)c2)C2=C(N1)c1ccccc1C2=O (stereo unspecified) | -82.8* | 15.8µM* | ? | ? | -14.3%
CCCn1c2ccccc2c2nnc(SCC(=O)Nc3nnc(CC(=O)OCC)s3)nc21 | 19.7 | -8.1% | 10.6% | -7.2% | -1.9%
CCCc1cnc2c(c1SCC(=O)Nc1ccc([N+](=O)[O-])cc1)c(=O)n(C)c(=O)n2C | / | / | 6.0%[46 µM] | / | /
CCOC(=O)c1c(C)[nH]c(C(C)=O)c1C | 24.7 | -14.7% | 10.1% | 8.91µM* | -6.7%
CCN(CC)c1nn2c(=O)c(C(=O)NCc3ccc(OC)cc3OC)cnc2s1 | / | / | 3.6%[46 µM] | / | /
Cc1cccc(OCC(=O)N2CCC(c3nc4ccccc4o3)CC2)c1C | / | / | 1.3%[46 µM] | / | /
CCOC(=O)CSC1=C(C#N)C(=O)NC(c2ccc(OC)c(OC)c2)S1 (stereo unspecified) | 27.0 | -14.3% | 5.9% | ? | ?
CC1CC(C)CN(CCOCCSc2ccc(Cl)cc2)C1 (stereo unspecified) | / | / | / | -0.3% | /
CCCc1cc(C(=O)Nc2cc(Br)ccc2O)no1 | ? | ? | ? | 4.2% | 1.5%
SMILES | PNC assembly inh | HPGD inh | LMNA splice mod | ALDH1A1 block | ALOX12 inhib
CCc1ccc(NC(=O)CSCCO)cc1 | 31.5 | 20µM* | -5.4% | -3.6% | -0.2%
Cc1ccc(NS(=O)(=O)c2ccc3c(c2)CCCN3C(=O)C2CCC2)c(C)c1 | / | / | -12.7%[46 µM] | / | /
CCCCCCCCCCCCCCCC(=O)OCC(COP(=O)(O)O)OC(=O)CCCCCCCCCCCCCCC (stereo unspecified) | / | -2.8% | / | -0.1% | 7.0%
Cc1ccc(N=Cc2sc(O)c3ccccc23)cc1 | ? | -17.9% | 1.9% | ? | -25.7%
O=C1CCCN1Cc1ncnn1-c1ccccc1 | -100.0* | -3.5% | -5.9% | 6.5% | -1.1%
CC1CCCC(C)N1C(=O)Cn1c(SCC(=O)Nc2ccc3c(c2)OCO3)nc2ccccc21 (stereo unspecified) | ? | -15.2% | ? | 5.01µM* | -1.1%
O=C(O)CSc1c(-c2ccccc2)[nH]c2ccccc12 | -84.7* | -15.9% | -5.8% | ? | -1.5%
CCCNC(=O)OC[C@@H]1O[C@H](CCO/N=C(\C)CCC(=O)OC[C@@H]2O[C@H](c3ccccc3)C=C[C@@H]2Oc2ccc(OC)cc2)C=C[C@@H]1Oc1ccc(OC)cc1 | / | / | / | -1.9%[13.5 µM] | /
CCOC(=O)c1sc(=S)n(-c2ccc(F)c(F)c2)c1N | -14.3 | ? | 7.5% | 12.6µM* | 1.1%
COC(=O)c1ccccc1NC(=O)c1ccc(Cn2cc(Cl)cn2)o1 | 43.3 | -12.0% | 5.4% | -1.8% | 0.7%
C/C(CC(=O)Nc1ccccn1)=N\NC(=O)c1ccccc1 | 12.1 | -0.8% | -12.4% | 9.1% | -2.2%
COC(=O)CN1C(=O)N/C(=C/c2ccc(C)o2)C1=O | / | / | / | 17.8µM* | /
O=C(O)c1cncc(C(=O)O)c1 | / | -3.8% | / | 5.3%[13.5 µM] | -1.9%[11.4 µM]
O=C1S/C(=C\c2ccc(N3CCOCC3)o2)C(=O)N1Cc1ccc(F)cc1 | 44.9 | ? | ? | 8.91µM* | -18.5%
CCCCn1c(=O)c(C(=O)c2ccccc2)nc2ccccc21 | ? | -17.1% | 20.7% | 22.4µM* | -2.9%
CCOc1ccc(C(=O)N2CCCCCC2)cc1 | 37.6 | 2µM* | 4.2% | -8.4% | 5.0%
CN1CCC2(CC1)CCN(C(=O)c1cccc(F)c1)CC2 | / | -10.5% | / | 9.3% | 2.9%
COc1cccc2cc(C(=O)NC(C)C3CCCO3)c(=O)oc12 (stereo unspecified) | -86.6* | -26.1% | -2.6% | ? | 2.8%
COC(=O)C1(C(=O)OC)CC2=CCC3C(=O)N(c4ccccc4)C(=O)C3C2Cc2ccccc2[C@@H]1C[N+](=O)[O-] (stereo partly specified) | / | -2.5% | / | -12.6% | 0.5%
CCN(CC)C(=O)c1sc(NC(=O)c2ccc(C)c([N+](=O)[O-])c2)c(C#N)c1C | ? | 28.2µM* | -8.2% | -1.3% | 0.0%
COC(=O)N/N=C/c1c(C)nn(-c2cccc(Cl)c2)c1Cl | -94.2* | -22.9% | -26.3% | -1.4% | -1.7%
O=C1CC(c2ccc(Cl)cc2)N=C(NC(=O)c2ccccc2)N1 (stereo unspecified) | / | / | -0.7%[46 µM] | / | /
CN(C)CCNC(=O)c1ccc(-n2c(=O)c(=O)[nH]c3ccccc32)cc1 | / | -12.5% | / | 14.9% | -2.7%
Clc1ccc(C2=NN=C3COc4ccccc4N3C2)cc1 | 46.8 | 20µM* | ? | 6.5% | 3.1%
CCOC(=O)N1CCN(C(=O)C2CCN(Cc3cccc(OCc4ccccc4)c3)CC2)CC1 | 54.3 | -7.1% | ? | 14.1µM* | -2.9%
SMILES | PNC assembly inh | HPGD inh | LMNA splice mod | ALDH1A1 block | ALOX12 inhib
O=c1[nH]n(-c2cccc3cccnc23)c(=O)c2ccccc12 | -3.9 | 25.1µM* | 1.4% | 1.0% | -6.8%
CC(=O)NCc1nnc2c3ccccc3c(-c3ccccc3)nn12 | / | / | -14.4%[46 µM] | -9.6% | /
COc1cccc(OCCOCCOc2ccc(C)cc2[N+](=O)[O-])c1 | ? | -10.0% | -2.1% | ? | -0.2%
CCc1nc(NCCCCCO)c2nnn(Cc3ccccc3F)c2n1 | -1.5 | -7.1% | -8.5% | 1.41µM* | -4.5%
COC(=O)/C=C\CCc1coc(/C=C\CNC(=O)OC)n1 | / | / | / | 3.2%[13.5 µM] | /
CC(C)(C)c1ccc(-c2nnc(SC3CCOC3=O)n2Cc2ccccc2)cc1 (stereo unspecified) | ? | -5.0% | 11.8% | ? | -9.2%
COCCn1c(SCc2cc(C(C)=O)ccc2OC)nc2cc(Cl)ccc2c1=O | -16.6 | -2.9% | 0.0% | 17.8µM* | -0.1%
